This is part of a sample that, as a whole, favours compounds with a hit. Of some 79,000 tested, about 15% had one in any assay. Values without a mark were called inactive. Active and inactive are the calls of the source. Rule as the data show it: active = growth inhibition above about 70%; inactive = the rest.
Assays:
[1] = NCI Yeast Anticancer Drug Screen. Data for the rad50 strain (AID 155);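 also: 0% = growth of vehicle-only cultures of the same strain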; settings: S. cerevisiae rad50 strain growth inhibition; at 50.0 µM; active compounds read high
In short: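 Cells are treated with compound, grown, and their growth is then scored against vehicle-only cultures of the same repair-deficient yeast strain.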

[2] = NCI Yeast Anticancer Drug Screen. Data for the mec2-1 strain (AID 157); settings: S. cerevisiae mec2-1 strain, at 50.0 µM, active compounds read high
In short: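 Compounds were applied to mec2-1 yeast cells. Their growth was then compared with that of vehicle-treated cultures to give growth inhibition.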

[3] = NCI Yeast Anticancer Drug Screen. Data for the sgs1 mgt1 strain (AID 161);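 also: 0% = growth of cultures given vehicle only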; settings: S. cerevisiae sgs1 mgt1 strain, at 50.0 µM, active compounds read high
In short: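 Percent growth inhibition was derived by comparing compound-exposed mutant yeast with vehicle-exposed cultures. The strain carries alterations in DNA damage repair.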

[4] = NCI Yeast Anticancer Drug Screen. Data for the cln2 rad14 strain (AID 165);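 also: 0% = growth equal to vehicle treated cultures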; settings: S. cerevisiae cln2 rad14 strain, at 50.0 µM, active compounds read high
In short: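 Strain: cln2 rad14 yeast, altered in cell cycle control and DNA damage repair. Read-out: growth inhibition vs vehicle.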

[5] = NCI Yeast Anticancer Drug Screen. Data for the bub3 strain (AID 167); settings: S. cerevisiae bub3 mutant strain, at 50.0 µM, active compounds read high
In short: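 Part of a panel of yeast mutants defective in DNA damage repair or cell cycle regulation. Each strain is grown with compound, and inhibition is calculated relative to solvent-treated cultures.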

[6] = NCI Yeast Anticancer Drug Screen. Data for the mlh1 rad18 strain (AID 175); settings: S. cerevisiae mlh1 rad18 strain growth inhibition; at 50.0 µM; active compounds read high
In short: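 A repair-deficient yeast strain is exposed to test compound, and growth is scored relative to vehicle-treated controls.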

SMILES: COc1cccc2c(Nc3ccc(S(=O)(=O)Nc4ncccn4)cc3)c3ccc([N+](=O)[O-])cc3nc12
- growth inhibition [1]: 59.8%
- growth inhibition [2]: 12.1%
- growth inhibition [3]: 29.2%
- growth inhibition [4]: 11.2%
- growth inhibition [5]: 32.2%
- growth inhibition [6]: 16.2%

SMILES: [Cl][Ge]([Cl])([c]1ccccc1)[c]1ccccc1
- growth inhibition [1]: 29.1%
- growth inhibition [2]: 20.9%
- growth inhibition [3]: 29.1%
- growth inhibition [4]: 12.8%
- growth inhibition [5]: 43%
- growth inhibition [6]: 29.1%

SMILES: CCCCCCCCCCCCCC/C(C(=O)OC)=C(/O)C(=O)OCC
- growth inhibition [1]: -40.4%
- growth inhibition [2]: -30.4%
- growth inhibition [3]: -27.6%
- growth inhibition [4]: -17.2%
- growth inhibition [5]: -57.8%
- growth inhibition [6]: -19.9%

SMILES: c1ccc2c(c1)c1c(n2CCOCCN2CCCCC2)CCCC1
- growth inhibition [1]: 33.9%
- growth inhibition [2]: 19.9%
- growth inhibition [3]: 29.3%
- growth inhibition [4]: 28.1%
- growth inhibition [5]: 28.4%
- growth inhibition [6]: 19.8%

SMILES: N#C/C1=C(\C#N)CCC2(C#N)C3C=CC(O3)C2(C#N)CC1 (configuration not stated)
- growth inhibition [1]: 14.9%
- growth inhibition [2]: 12.6%
- growth inhibition [3]: -0.65%
- growth inhibition [4]: 13.3%
- growth inhibition [5]: 8.45%
- growth inhibition [6]: 23.1%

SMILES: Clc1cccc(-c2ncc(-c3ccccc3)o2)c1
- growth inhibition [1]: 8.7%
- growth inhibition [2]: -3.8%
- growth inhibition [3]: -0.6%
- growth inhibition [4]: -29.2%
- growth inhibition [5]: 2.15%
- growth inhibition [6]: 19.1%

SMILES: C(=N/Nc1ccccc1)/c1ccco1
- growth inhibition [1]: 31.6%
- growth inhibition [2]: -1%
- growth inhibition [3]: -2.05%
- growth inhibition [4]: 13.7%
- growth inhibition [5]: 12.5%
- growth inhibition [6]: 54.9%

SMILES: Cc1ccccc1/C=C1/N=C(c2ccccc2)OC1=O
- growth inhibition [1]: -27.3%
- growth inhibition [2]: -17.4%
- growth inhibition [3]: -19.7%
- growth inhibition [4]: 0.9%
- growth inhibition [5]: -14.4%
- growth inhibition [6]: -6.85%

SMILES: CCOC(=O)CS(=O)(=O)C1CCCCC1c1cc(OC)c(OC)c(OC)c1 (configuration not stated)
- growth inhibition [1]: 3.25%
- growth inhibition [2]: -3.2%
- growth inhibition [3]: -5%
- growth inhibition [4]: -6.7%
- growth inhibition [5]: 0.6%
- growth inhibition [6]: 10.4%

SMILES: N#Cc1ccccc1C(Cl)(Cl)c1cnccn1
- growth inhibition [1]: 9.9%
- growth inhibition [2]: -6.85%
- growth inhibition [3]: -10.7%
- growth inhibition [4]: 29.9%
- growth inhibition [5]: -0.4%
- growth inhibition [6]: 20.1%

SMILES: COc1cc(Cl)ccc1NC(=O)Oc1ccc2ccccc2c1
- growth inhibition [1]: 11.8%
- growth inhibition [2]: 14.2%
- growth inhibition [3]: 13%
- growth inhibition [4]: 9.2%
- growth inhibition [5]: 14.4%
- growth inhibition [6]: 9.4%

SMILES: Cc1ccc(Nc2nc3ccccc3nc2NS(=O)(=O)c2ccc(N)cc2)cc1
- growth inhibition [1]: 20.2%
- growth inhibition [2]: 11.8%
- growth inhibition [3]: 13.3%
- growth inhibition [4]: 5.85%
- growth inhibition [5]: 7.45%
- growth inhibition [6]: -4.2%

SMILES: NNC(=S)N/N=C\c1ccnc2ccccc12
- growth inhibition [1]: 9.05%
- growth inhibition [2]: 2.85%
- growth inhibition [3]: 36.6%
- growth inhibition [4]: 28.7%
- growth inhibition [5]: 30.2%
- growth inhibition [6]: 23.4%

SMILES: Cc1cc(C)c2c(=O)c3c(oc2c1)O[C@@](C)(CO)C[C@@H]3c1ccccc1
- growth inhibition [1]: 1.15%
- growth inhibition [2]: 11.2%
- growth inhibition [3]: 2.3%
- growth inhibition [4]: 6.05%
- growth inhibition [5]: 12%
- growth inhibition [6]: 5.2%

SMILES: C#CCOc1ccc(O)c(C(=O)OCCCOC(=O)c2cc(OCC#C)ccc2O)c1
- growth inhibition [1]: 16.1%
- growth inhibition [2]: 6.95%
- growth inhibition [3]: -3.9%
- growth inhibition [4]: 16.9%
- growth inhibition [5]: -2.1%
- growth inhibition [6]: 15.1%

SMILES: O=C(CN=C(CN(c1ccccc1)c1ccccc1)Oc1c(Cl)cc(Cl)cc1Cl)n1cnc2ccccc21
- growth inhibition [1]: 0.9%
- growth inhibition [2]: -9%
- growth inhibition [3]: 35.3%
- growth inhibition [4]: -63.4%
- growth inhibition [5]: -46.4%
- growth inhibition [6]: 10.4%

SMILES: O=c1[nH]nc(Sc2ccccc2)c2nncn12
- growth inhibition [1]: 15.7%
- growth inhibition [2]: -1.05%
- growth inhibition [3]: -5.45%
- growth inhibition [4]: -16.6%
- growth inhibition [5]: -4.7%
- growth inhibition [6]: 24.6%

SMILES: Cc1nc2ccc(Cl)cc2c2c1CCS2
- growth inhibition [1]: -19.1%
- growth inhibition [2]: -17.3%
- growth inhibition [3]: -2.8%
- growth inhibition [4]: -18.1%
- growth inhibition [5]: -23.1%
- growth inhibition [6]: -51.4%

SMILES: CCCC1=NC(C(F)(F)F)(C(F)(F)F)N=C(N2CCOCC2)O1
- growth inhibition [1]: 0.95%
- growth inhibition [2]: 7.25%
- growth inhibition [3]: -2.3%
- growth inhibition [4]: 4.55%
- growth inhibition [5]: 27.1%
- growth inhibition [6]: 1.45%

SMILES: COc1ccc2c(c1)c(CC(=O)O)c(Br)n2Cc1ccccc1
- growth inhibition [1]: 27.9%
- growth inhibition [2]: 33.4%
- growth inhibition [3]: 12%
- growth inhibition [4]: 21.4%
- growth inhibition [5]: 20.1%
- growth inhibition [6]: 77.7% (active)

SMILES: C1=C(c2ccccc2)c2ccccc2/C1=N/Nc1ccccc1
- growth inhibition [1]: 6.4%
- growth inhibition [2]: 6.15%
- growth inhibition [3]: 8.1%
- growth inhibition [4]: 2.3%
- growth inhibition [5]: 0.6%
- growth inhibition [6]: 5%

SMILES: O=C(Nc1ccccc1Cl)c1ccc(F)cc1
- growth inhibition [1]: -2.25%
- growth inhibition [2]: -12.2%
- growth inhibition [3]: 15%
- growth inhibition [4]: 7.4%
- growth inhibition [5]: -21.4%
- growth inhibition [6]: -3.85%

SMILES: Cc1ccc[n+]([O-])c1Cl
- growth inhibition [1]: 1.55%
- growth inhibition [2]: 14.2%
- growth inhibition [3]: -8.55%
- growth inhibition [4]: -34.2%
- growth inhibition [5]: 11.2%
- growth inhibition [6]: 4.2%

SMILES: CC12CC3CC(O)(C1)CC(O)(C3)C2
- growth inhibition [1]: 7.25%
- growth inhibition [2]: -11.1%
- growth inhibition [3]: -1.45%
- growth inhibition [4]: 22.2%
- growth inhibition [5]: -8.3%
- growth inhibition [6]: 4.15%

SMILES: CC(=O)N(C)c1ccc(NC(=O)Cc2ccccc2)cc1
- growth inhibition [1]: 12.7%
- growth inhibition [2]: 22.7%
- growth inhibition [3]: 23.6%
- growth inhibition [4]: 9.95%
- growth inhibition [5]: 35.5%
- growth inhibition [6]: -2.35%

SMILES: COc1cc2c(cc1OC)C1CCc3ccccc3CN1CC2 (configuration not stated)
- growth inhibition [1]: 0.7%
- growth inhibition [2]: -25.5%
- growth inhibition [3]: -6.85%
- growth inhibition [4]: 8.95%
- growth inhibition [5]: -15.8%
- growth inhibition [6]: 3.15%

SMILES: O=C1CC(c2ccc(Cl)cc2)NC(c2ccc(Cl)cc2)C1 (configuration not stated)
- growth inhibition [1]: 13.6%
- growth inhibition [2]: 2.35%
- growth inhibition [3]: 8.55%
- growth inhibition [4]: 11.2%
- growth inhibition [5]: 6.4%
- growth inhibition [6]: 14.8%

SMILES: c1ccc2cc(C3OCCCO3)ccc2c1
- growth inhibition [1]: 19.4%
- growth inhibition [2]: 10.2%
- growth inhibition [3]: -2.05%
- growth inhibition [4]: -62.9%
- growth inhibition [5]: -2.45%
- growth inhibition [6]: 4.2%

SMILES: COc1cc2c[n+](C)c3c(c2cc1OC)Cc1cc2c(cc1-3)OCO2
- growth inhibition [1]: -27.5%
- growth inhibition [2]: -13.2%
- growth inhibition [3]: 1.8%
- growth inhibition [4]: 18.9%
- growth inhibition [5]: -14.7%
- growth inhibition [6]: 6.25%

SMILES: CC(=O)NC(C(=O)Nc1ccccc1)=C(C)C
- growth inhibition [1]: -7.45%
- growth inhibition [2]: -7.9%
- growth inhibition [3]: -11.8%
- growth inhibition [4]: -11.5%
- growth inhibition [5]: 5.25%
- growth inhibition [6]: 0.8%

SMILES: O=C1C(=O)c2ccccc2C(O)=C1Br
- growth inhibition [1]: 27.9%
- growth inhibition [2]: 39.4%
- growth inhibition [3]: 49.4%
- growth inhibition [4]: -61%
- growth inhibition [5]: 28.4%
- growth inhibition [6]: 29.8%

SMILES: CCCCOC(=O)CCc1nc2c([nH]1)c(=O)n(C)c(=O)n2C
- growth inhibition [1]: 15.8%
- growth inhibition [2]: 8.9%
- growth inhibition [3]: 9.5%
- growth inhibition [4]: 42.4%
- growth inhibition [5]: 9.65%
- growth inhibition [6]: -0.45%

SMILES: COc1cccc(NC(=O)CSc2nnc(-c3ccc(NC(C)=O)cc3)o2)c1
- growth inhibition [1]: -29.2%
- growth inhibition [2]: -15.5%
- growth inhibition [3]: -15.3%
- growth inhibition [4]: 6.15%
- growth inhibition [5]: -25.4%
- growth inhibition [6]: -16.9%

SMILES: COc1cc([N+](=O)[O-])cc(C(C)=O)c1O
- growth inhibition [1]: 17.9%
- growth inhibition [2]: 37.2%
- growth inhibition [3]: 31.5%
- growth inhibition [4]: 2.45%
- growth inhibition [5]: 15.1%
- growth inhibition [6]: 38.5%

SMILES: CCOP(=O)(OCC)/C(C#N)=C/c1cccc([N+](=O)[O-])c1
- growth inhibition [1]: -14.2%
- growth inhibition [2]: 2.5%
- growth inhibition [3]: -4.85%
- growth inhibition [4]: 3.85%
- growth inhibition [5]: -6.55%
- growth inhibition [6]: 9.25%

SMILES: O=C(CCC(=O)Nc1cccc([N+](=O)[O-])c1)CC(=O)c1ccc(Cl)cc1
- growth inhibition [1]: -26.6%
- growth inhibition [2]: -4%
- growth inhibition [3]: -7.9%
- growth inhibition [4]: -25%
- growth inhibition [5]: -12.1%
- growth inhibition [6]: -23.3%

SMILES: COC(=O)c1cncn1C1CC1
- growth inhibition [1]: 8.25%
- growth inhibition [2]: -7.1%
- growth inhibition [3]: -3.2%
- growth inhibition [4]: -58.5%
- growth inhibition [5]: -2.95%
- growth inhibition [6]: -8.2%

Source: PubChem BioAssay (NCI)
